Activity calls are given as the source filed them. Rule for the calls: active = hit-call score of the fitted dose curve at least 0.9, where 1 is the maximum; inactive = score below 0.9.
Columns and labels:
[1] = ATG_GLI_CIS: Attagene CIS-FACTORIAL HepG2 Assay for human Zinc Finger Protein GLI1 (AID 2282945); settings: HepG2, Attagene cis-factorial reporter mRNA, GLI element; actives raise or lower the signal
Outline: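 Transiently transfected HepG2 cells report endogenous transcription factor activity via cis-element-driven reporter units. After 24 h compound exposure, reporter mRNA was measured by RT-PCR with capillary electrophoresis; bidirectional fitting against DMSO baseline.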

[2] = ATG_ISRE_CIS: Attagene CIS-FACTORIAL HepG2 Assay for human Interferon Regulatory Factor 1 (IRF1) binding to an Interferon-Stimulated Response Element (ISRE) (AID 2282948); settings: HepG2 ISRE cis-reporter (Attagene), mRNA transcription readout; actives raise or lower the signal
Outline: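 Uses HepG2 liver cells transfected with cis-regulated reporters and measures mRNA 24 h post-dosing through RT-PCR, primer-extension labelling and capillary electrophoresis, with DMSO as negative control.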

[3] = ATG_M_32_CIS: Attagene CIS-FACTORIAL HepG2 Assay for M32 Transcription Factor (Internal Marker) (AID 2282949); settings: HepG2 Attagene cis-factorial M32 reporter, mRNA; actives raise or lower the signal;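 note: background control marker of the multiplexed CIS panel rather than a real target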
Outline: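 HepG2 human liver cells transiently transfected with cis-promoter-driven multiple reporter transcription units, dosed 24 h. Reporter mRNA quantified by RT-PCR, FAM-labelled primer extension, HpaI digest and capillary electrophoresis; bidirectional fit versus DMSO baseline.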

[4] = ATG_M_06_CIS: Attagene CIS-FACTORIAL HepG2 Assay for M06 Transcription Factor (Internal Marker) (AID 2282950); settings: HepG2 Attagene CIS-FACTORIAL M06 internal marker reporter; actives raise or lower the signal
Outline: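 Internal background marker within multiplexed cis-reporter HepG2 system. Cells transiently transfected, dosed 24 h; reporter mRNA measured by RT-PCR, HpaI digestion and capillary electrophoresis. Bidirectional fit relative to DMSO.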

[5] = target: Hypoxia-inducible factor 1-alpha (Homo sapiens) (UniProt Q16665); assay: ATG_HIF1a_CIS: Attagene CIS-FACTORIAL HepG2 Assay for human Hypoxia Inducible Factor 1 (HIF1A) (AID 2282951); settings: HepG2 Attagene cis-factorial HIF1a reporter transcription; actives raise or lower the signal
Outline: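 Transient MRTU transfection of human HepG2 liver cells, 24 h compound treatment, then total RNA isolation, oligo(dT) reverse transcription, PCR amplification, fluorescent labelling and capillary electrophoresis of reporter fragments. Gain or loss relative to DMSO.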

[6] = target: Hepatocyte nuclear factor 6 (Homo sapiens) (UniProt Q9UBC0); assay: ATG_HNF6_CIS: Attagene CIS-FACTORIAL HepG2 Assay for human Hepatocyte Nuclear Factor 6 (HNF6) (AID 2282952); settings: HepG2 Attagene cis-factorial HNF6 reporter transcription; actives raise or lower the signal
Outline: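 Using cis-element reporters in HepG2 liver cells, the assay tracks endogenous factor-driven transcription 24 h post-dosing. Signal comes from 6-FAM-labelled, HpaI-digested RT-PCR fragments, with gain or loss scored against DMSO.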

[7] = target: Heat shock factor protein 1 (Homo sapiens) (UniProt Q00613); assay: ATG_HSE_CIS: Attagene CIS-FACTORIAL HepG2 Assay for human Heat Shock Transcription Factor 1 (HSE) (AID 2282953); settings: HepG2 HSE cis-reporter, Attagene RNA transcription; actives raise or lower the signal
Outline: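 HepG2 cells transfected with cis-promoter reporter units sensing endogenous transcription factor activity; reporter mRNA quantified 24 h post-dose by RT-PCR and capillary electrophoresis of 6-FAM-labelled products. Bidirectional fitting against DMSO.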

[8] = ATG_MRE_CIS: Attagene CIS-FACTORIAL HepG2 Assay for human Metal Responsive Element (MRE) (AID 2282954); settings: HepG2 MRE cis-reporter transcription, Attagene multiplex; actives raise or lower the signal
Outline: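 Measured here is mRNA induction from an MRE cis-element reporter in HepG2 after 24 h, quantified by fluorescence of labelled RT-PCR products on capillary electrophoresis; gain- and loss-of-signal fits use DMSO as baseline.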

[9] = ATG_PBREM_CIS: Attagene CIS-FACTORIAL HepG2 Assay for human Phenobarbital-responsive Enhancer Module (PBREM) (AID 2282955); settings: HepG2 PBREM cis-reporter, Attagene multiplexed transcription; actives raise or lower the signal
Outline: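 Endogenous transcription factors in human liver HepG2 cells drive a PBREM cis-element reporter, whose transcript level after 24 h treatment is quantified by RT-PCR with capillary electrophoresis; activity fitted in both directions against DMSO.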

[10] = ATG_PXRE_CIS: Attagene CIS-FACTORIAL HepG2 Assay for human Pregnane X Receptor Element (PXRE) (AID 2282957); settings: HepG2 Attagene CIS-FACTORIAL PXRE reporter, mRNA; actives raise or lower the signal
Outline: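 Using HepG2 transfected with multiple reporter transcription units, endogenous factor-driven transcription was scored as reporter mRNA after 24 h exposure.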

[11] = ATG_PPRE_CIS: Attagene CIS-FACTORIAL HepG2 Assay for human Peroxisome Proliferator-activated Response Element (PPRE) (AID 2282958); settings: HepG2 PPRE cis-element reporter, Attagene transcription factor profiling; actives raise or lower the signal
Outline: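 HepG2, transient MRTU transfection (cis promoter elements, endogenous TFs). 24 h dosing. RNA → oligo(dT) RT → PCR → 6-FAM primer extension → HpaI digest → CE. Bidirectional fit vs DMSO.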

[12] = ATG_RORE_CIS: Attagene CIS-FACTORIAL HepG2 Assay for human RAR-related Orphan Receptor Element (RORE) (AID 2282959); settings: HepG2 Attagene cis-factorial RORE reporter, mRNA; actives raise or lower the signal
Outline: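 Transient MRTU transfection of human HepG2 liver cells (FuGene 6); 24 h compound exposure; TriZol RNA, oligo(dT) RT, PCR, FAM labeling, HpaI cut, CE fragment analysis. DMSO = negative control/baseline.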

[13] = ATG_Sox_CIS: Attagene CIS-FACTORIAL HepG2 Assay for human SRY-box transcription factor (SOX) (AID 2282960); settings: HepG2 Attagene cis-factorial SOX reporter, mRNA; actives raise or lower the signal
Outline: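 Endogenous factor activity in human liver HepG2 cells carrying transfected cis-regulated reporter units. RNA taken 24 h post-dose, reverse-transcribed, PCR-amplified and sized by capillary electrophoresis. Gain or loss of signal fitted relative to DMSO.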

[14] = target: Transcription factor Sp1 (Homo sapiens) (UniProt P08047); assay: ATG_Sp1_CIS: Attagene CIS-FACTORIAL HepG2 Assay for human Specificity Protein 1 (Sp1) (AID 2282961); settings: HepG2 Sp1 cis-reporter transcription, actives raise or lower the signal
Outline: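 Transient MRTU-transfected HepG2, 24 h compound exposure. Total RNA → oligo(dT) RT → PCR of reporter → 6-FAM primer extension → HpaI digest → CE. Endpoint fitted both directions vs DMSO.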

[15] = ATG_SREBP_CIS: Attagene CIS-FACTORIAL HepG2 Assay for human Sterol Regulatory Element Binding (SREBP) (AID 2282962); settings: HepG2 Attagene cis-factorial SREBP reporter, mRNA; actives raise or lower the signal
Outline: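 In this cis-format assay, HepG2 liver cells express reporters controlled by promoter elements responsive to native transcription factors. Exposure lasts 24 h; reporter mRNA fluorescence from capillary electrophoresis gives the signal, fitted bidirectionally against DMSO.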

[16] = target: Signal transducer and activator of transcription 3 (Homo sapiens) (UniProt P40763); assay: ATG_STAT3_CIS: Attagene CIS-FACTORIAL HepG2 Assay for human Signal Transducer and Activator of Transcription 3 (STAT3) (AID 2282963); settings: HepG2, Attagene cis-factorial STAT3 reporter transcription; actives raise or lower the signal
Outline: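 Fluorescence intensity of 6-FAM-labelled reporter fragments, separated by capillary electrophoresis after RT-PCR, gave the signal. Cells were HepG2 transfected with cis-element reporter units and treated 24 h; fitting was bidirectional relative to DMSO.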

[17] = ATG_TA_CIS: Attagene CIS-FACTORIAL HepG2 Assay for human TA Basal Promoter (AID 2282964); settings: HepG2 Attagene CIS-factorial TA basal promoter reporter; actives raise or lower the signal
Outline: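 HepG2 cells transiently transfected with multiple reporter units under cis promoter elements, reporting endogenous transcription factor activity; this endpoint tracks the TA basal promoter as background control. Reporter mRNA after 24 h dosing measured by RT-PCR/capillary electrophoresis; bidirectional fits versus DMSO.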

[18] = target: Paired box protein Pax-6 (Homo sapiens) (UniProt P26367); assay: ATG_Pax6_CIS: Attagene CIS-FACTORIAL HepG2 Assay for human Paired Box 6 (PAX6) (AID 2282956); settings: HepG2 CIS-FACTORIAL PAX6 reporter transcription, RNA readout; actives raise or lower the signal
Outline: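 DMSO-referenced bidirectional fits of reporter mRNA fluorescence; HepG2 with transient cis-promoter MRTUs, 24 h post-dose, RT-PCR plus capillary electrophoresis detection.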

Measured: AC50

Sequence of Signal transducer and activator of transcription 3 (Homo sapiens) (P40763 whole entry, looked up, the tested form may be a part): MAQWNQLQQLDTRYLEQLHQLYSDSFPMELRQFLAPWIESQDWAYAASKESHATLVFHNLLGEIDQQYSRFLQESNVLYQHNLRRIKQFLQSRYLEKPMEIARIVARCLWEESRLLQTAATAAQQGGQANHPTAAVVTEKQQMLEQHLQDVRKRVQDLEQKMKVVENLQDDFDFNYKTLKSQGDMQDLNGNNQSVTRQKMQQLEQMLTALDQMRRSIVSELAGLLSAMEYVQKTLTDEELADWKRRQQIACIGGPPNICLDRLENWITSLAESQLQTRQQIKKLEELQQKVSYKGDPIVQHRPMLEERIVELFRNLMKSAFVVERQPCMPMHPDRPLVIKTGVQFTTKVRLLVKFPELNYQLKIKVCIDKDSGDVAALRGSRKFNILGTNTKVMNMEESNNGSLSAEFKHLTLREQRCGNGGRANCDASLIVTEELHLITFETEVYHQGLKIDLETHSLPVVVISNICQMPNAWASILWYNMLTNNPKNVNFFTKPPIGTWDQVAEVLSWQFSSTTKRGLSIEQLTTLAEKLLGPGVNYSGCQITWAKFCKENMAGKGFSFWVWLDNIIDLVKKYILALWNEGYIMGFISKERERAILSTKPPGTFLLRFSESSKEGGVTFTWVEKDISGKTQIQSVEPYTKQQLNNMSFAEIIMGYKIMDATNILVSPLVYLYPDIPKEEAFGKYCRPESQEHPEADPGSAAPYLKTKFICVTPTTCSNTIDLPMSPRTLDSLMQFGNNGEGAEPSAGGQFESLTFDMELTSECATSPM
Sequence of Heat shock factor protein 1 (Homo sapiens) (Q00613 whole entry, looked up): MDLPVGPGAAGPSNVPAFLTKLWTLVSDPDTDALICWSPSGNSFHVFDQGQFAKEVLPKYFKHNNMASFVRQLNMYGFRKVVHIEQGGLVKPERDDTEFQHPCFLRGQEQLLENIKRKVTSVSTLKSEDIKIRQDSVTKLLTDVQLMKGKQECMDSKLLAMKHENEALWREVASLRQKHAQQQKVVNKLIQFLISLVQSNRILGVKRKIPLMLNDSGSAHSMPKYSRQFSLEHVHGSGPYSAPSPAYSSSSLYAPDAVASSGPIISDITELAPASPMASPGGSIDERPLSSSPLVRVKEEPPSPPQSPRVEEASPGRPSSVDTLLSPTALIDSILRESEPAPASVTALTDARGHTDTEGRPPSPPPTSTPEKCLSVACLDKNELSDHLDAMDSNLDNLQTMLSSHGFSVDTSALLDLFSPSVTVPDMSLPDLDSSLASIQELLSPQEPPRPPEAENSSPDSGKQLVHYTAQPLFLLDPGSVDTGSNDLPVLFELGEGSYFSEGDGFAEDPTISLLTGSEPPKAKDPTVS
Sequence of Hepatocyte nuclear factor 6 (Homo sapiens) (Q9UBC0 whole entry, looked up, the tested form may be a part): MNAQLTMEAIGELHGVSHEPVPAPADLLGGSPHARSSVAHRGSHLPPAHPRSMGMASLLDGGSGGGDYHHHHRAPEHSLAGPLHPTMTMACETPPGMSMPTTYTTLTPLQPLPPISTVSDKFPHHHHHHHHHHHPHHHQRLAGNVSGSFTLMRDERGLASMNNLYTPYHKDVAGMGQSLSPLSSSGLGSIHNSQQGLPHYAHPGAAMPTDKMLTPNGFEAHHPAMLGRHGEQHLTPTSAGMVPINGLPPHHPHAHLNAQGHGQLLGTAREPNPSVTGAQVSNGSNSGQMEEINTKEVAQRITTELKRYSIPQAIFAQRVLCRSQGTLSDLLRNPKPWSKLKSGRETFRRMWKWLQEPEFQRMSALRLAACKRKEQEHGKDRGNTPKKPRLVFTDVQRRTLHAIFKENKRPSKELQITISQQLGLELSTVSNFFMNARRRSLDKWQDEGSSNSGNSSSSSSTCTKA
Sequence of Hypoxia-inducible factor 1-alpha (Homo sapiens) (Q16665 whole entry, looked up, the tested form may be a part): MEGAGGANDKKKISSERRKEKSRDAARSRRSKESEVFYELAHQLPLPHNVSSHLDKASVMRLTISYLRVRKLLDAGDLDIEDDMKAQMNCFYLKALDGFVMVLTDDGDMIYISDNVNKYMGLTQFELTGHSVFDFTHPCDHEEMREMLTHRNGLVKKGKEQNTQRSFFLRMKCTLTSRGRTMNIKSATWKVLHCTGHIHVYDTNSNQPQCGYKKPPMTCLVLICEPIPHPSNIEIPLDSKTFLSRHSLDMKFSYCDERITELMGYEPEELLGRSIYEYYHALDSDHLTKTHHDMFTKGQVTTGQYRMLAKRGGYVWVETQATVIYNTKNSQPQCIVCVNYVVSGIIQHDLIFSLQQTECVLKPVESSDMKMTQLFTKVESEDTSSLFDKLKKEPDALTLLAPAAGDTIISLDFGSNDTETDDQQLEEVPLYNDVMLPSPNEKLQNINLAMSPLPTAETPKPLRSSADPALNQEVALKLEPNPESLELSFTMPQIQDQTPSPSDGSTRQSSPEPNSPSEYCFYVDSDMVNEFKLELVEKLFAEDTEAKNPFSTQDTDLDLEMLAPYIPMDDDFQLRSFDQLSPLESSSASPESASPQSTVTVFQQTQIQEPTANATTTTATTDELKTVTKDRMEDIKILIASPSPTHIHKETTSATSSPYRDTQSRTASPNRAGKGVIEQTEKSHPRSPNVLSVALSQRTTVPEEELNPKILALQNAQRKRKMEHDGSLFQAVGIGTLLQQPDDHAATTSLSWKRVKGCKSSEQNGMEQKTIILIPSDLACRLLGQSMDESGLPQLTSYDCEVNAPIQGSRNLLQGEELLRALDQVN
Sequence of Transcription factor Sp1 (Homo sapiens) (P08047 whole entry, looked up): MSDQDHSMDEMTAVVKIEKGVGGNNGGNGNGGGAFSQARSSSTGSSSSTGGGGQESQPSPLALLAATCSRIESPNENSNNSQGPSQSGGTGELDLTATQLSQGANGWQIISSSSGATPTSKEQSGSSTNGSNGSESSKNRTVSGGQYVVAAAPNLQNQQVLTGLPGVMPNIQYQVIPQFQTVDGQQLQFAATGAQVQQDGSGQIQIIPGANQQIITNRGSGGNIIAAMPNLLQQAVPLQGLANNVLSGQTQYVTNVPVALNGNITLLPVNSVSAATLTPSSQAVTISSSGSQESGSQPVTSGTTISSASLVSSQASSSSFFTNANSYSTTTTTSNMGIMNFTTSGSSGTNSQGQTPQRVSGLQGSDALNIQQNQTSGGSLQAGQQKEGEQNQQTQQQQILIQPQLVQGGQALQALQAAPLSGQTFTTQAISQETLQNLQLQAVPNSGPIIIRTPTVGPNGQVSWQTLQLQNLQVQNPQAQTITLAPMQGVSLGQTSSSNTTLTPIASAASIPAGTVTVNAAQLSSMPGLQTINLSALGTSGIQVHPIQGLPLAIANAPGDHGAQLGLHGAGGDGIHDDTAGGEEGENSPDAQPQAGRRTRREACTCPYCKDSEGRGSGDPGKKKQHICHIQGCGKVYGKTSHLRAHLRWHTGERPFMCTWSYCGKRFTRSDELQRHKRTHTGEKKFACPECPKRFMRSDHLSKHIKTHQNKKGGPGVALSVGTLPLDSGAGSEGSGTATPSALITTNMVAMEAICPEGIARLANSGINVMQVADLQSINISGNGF
Sequence of Paired box protein Pax-6 (Homo sapiens) (P26367 whole entry, looked up): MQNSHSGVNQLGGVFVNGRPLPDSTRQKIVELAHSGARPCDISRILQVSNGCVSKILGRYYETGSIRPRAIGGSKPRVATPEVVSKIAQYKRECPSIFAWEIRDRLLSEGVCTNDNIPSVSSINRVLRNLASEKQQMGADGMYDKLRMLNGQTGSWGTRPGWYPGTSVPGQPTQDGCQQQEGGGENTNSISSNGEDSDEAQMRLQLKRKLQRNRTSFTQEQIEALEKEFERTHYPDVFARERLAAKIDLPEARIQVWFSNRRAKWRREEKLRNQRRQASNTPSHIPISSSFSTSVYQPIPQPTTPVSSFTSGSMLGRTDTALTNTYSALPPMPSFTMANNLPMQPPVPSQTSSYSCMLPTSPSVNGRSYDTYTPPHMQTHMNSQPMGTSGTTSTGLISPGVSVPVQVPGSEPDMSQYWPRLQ

CCCc1ccc(N)cc1
not listed: [18]
inactive: all other assays above

CCCCCCCC1CCCC1=O (stereo not drawn)
active: [10] 27.9 µM
not listed: [9]
inactive: all other assays above

CCOC(=O)CC1(C)OCC(C)O1 (stereo not drawn)
not listed: [8]
inactive: all other assays above

COC(=O)c1cccc(C(=O)OC)c1
not listed: [9]
inactive: all other assays above

CCCCCCCCCOS(=O)(=O)O
active: [11] 24 µM
not listed: [9] | [12]
inactive: all other assays above

CC(CO)c1ccccc1 (stereo not drawn)
not listed: [10] | [11]
inactive: all other assays above

CC1=CCC(=C(C)C)CC1
not listed: [10] | [11] | [12]
inactive: all other assays above

CCOC(=O)C=Cc1ccccc1
active: [10] 27.8 µM
not listed: [7]
inactive: all other assays above

COC(=O)C(C)Oc1ccc(Oc2ncc(C(F)(F)F)cc2Cl)cc1 (stereo not drawn)
active: [9] 77.7 µM | [10] 14.1 µM | [11] 34.3 µM | [12] 64.6 µM
not listed: [8]
inactive: all other assays above

CCCCCCCC(=O)N(C)C
not listed: [10]
inactive: all other assays above

CC(C)CCCC(C)(C)O
not listed: [7] | [15]
inactive: all other assays above

OCC=Cc1ccccc1
active: [10] 33.1 µM
not listed: [9] | [11] | [12] | [15]
inactive: all other assays above

C=C(C)CCCC(C)CCO (stereo not drawn)
active: [10] 6.72 µM
not listed: [9]
inactive: all other assays above

CCCCCCCCCCCCOC(C)=O
not listed: [9] | [18]
inactive: all other assays above

CCC(C)C1CCCCC1=O (stereo not drawn)
not listed: [9]
inactive: all other assays above

CN(C)C(=O)Nc1ccccc1
active: [10] 26.5 µM
not listed: [7] | [15]
inactive: all other assays above

O=C(O)c1ccco1
not listed: [9] | [11] | [12] | [17]
inactive: all other assays above

CCC(C)(C)C1CCC(=O)CC1
active: [10] 5.24 µM
not listed: [9]
inactive: all other assays above

From PubChem BioAssay (EPA / NIEHS)
